What is called AC50 is the concentration giving half of the maximal activity seen.

Screen size: about 16,000 compounds; about 5,100 (32%) were called active. Another 25% or so got no clear call; they are omitted. The list shows a part of the results. Values without a mark were called inactive. The call rests on the fitted dose curve; in most records, active means well fitted curve in the direction sought with a large enough effect; inconclusive means small, poorly fitted or top-dose-only effect, or effect the other way; inactive means no such curve, though single readings can be large or run the other way.

Data on 64 molecules can be found in PubChem BioAssay AID1851 (National Center for Advancing Translational Sciences (NCATS), 2009).
On the % scale 0 is the no-effect control and ±100 the full control effect.

Chain of Cytochrome P450 3A4 (Homo sapiens) (P08684 whole entry, looked up): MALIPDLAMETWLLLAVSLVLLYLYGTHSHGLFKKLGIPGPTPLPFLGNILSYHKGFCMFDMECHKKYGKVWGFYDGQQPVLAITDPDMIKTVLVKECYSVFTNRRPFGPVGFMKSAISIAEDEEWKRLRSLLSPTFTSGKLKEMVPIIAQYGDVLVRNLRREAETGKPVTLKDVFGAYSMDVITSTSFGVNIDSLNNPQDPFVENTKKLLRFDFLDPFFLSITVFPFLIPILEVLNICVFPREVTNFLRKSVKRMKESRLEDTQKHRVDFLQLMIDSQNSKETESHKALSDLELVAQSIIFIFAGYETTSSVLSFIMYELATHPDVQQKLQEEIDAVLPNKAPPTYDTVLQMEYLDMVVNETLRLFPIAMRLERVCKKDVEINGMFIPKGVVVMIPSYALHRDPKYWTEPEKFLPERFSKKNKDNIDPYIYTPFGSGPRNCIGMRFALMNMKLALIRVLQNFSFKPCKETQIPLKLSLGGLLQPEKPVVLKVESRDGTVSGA

This test concerns the target Cytochrome P450 3A4 (Homo sapiens) (UniProt P08684). The test is described as follows: Cytochrome panel assay with activity outcomes. To be noted: recombinant CYP, pro-luciferin dealkylation, luminescence, p450-cyp3a4; series mostly up to 57.1 µM.
As for `O=C(O)[C@@H]1[C@@H](C(=O)NCc2cccnc2)[C@@H]2C=C[C@@H]1O2`, the activity, negative = inhibition is -21.1% [at 11.4 µM].
With `O=[N+]([O-])c1cccc(-c2nc(-c3ccncc3)no2)c1`, the AC50 was 0.562 µM (active).
As to `CC(C)(CO)N1CCN(C(=S)Nc2ccccc2)CC1`, the activity, negative = inhibition is -8.25% [at 11.4 µM].
For `CC(=O)Nc1ccc(S(=O)(=O)N2CCC(N(C)CCC(C)C)CC2)cc1`, the AC50 entry was “inactive”.
Same read-out and setting: for `CN(C)C(=O)c1ccc(-c2nc(NCc3cccnc3)c3ccccc3n2)cc1` the value was 12.6 µM (active); for `O=C1/C(=C\c2ccccn2)SC(=S)N1Nc1ncc(C(F)(F)F)cc1Cl`, 3.16 µM (active).
For the molecule `O[C@@H](c1cc([C@@]23C[C@H]4CC[C@@H]2C[C@H](C4)C3)nc2c(Cl)cc(Cl)cc12)[C@@H]1CCCCN1`, the activity, negative = inhibition was -22.3% [at 11.4 µM].
With `CS(=O)(=O)Nc1cccc(-c2cc(Nc3ccccc3)ncn2)c1`, the AC50 is 15.8 µM (active).
The same measure, in the same setting: under `CCCCOc1ccc(CC(=O)NO)cc1` stands “inactive”; under `COc1ncc2nc(-c3cc(F)cc(F)c3)c(=O)n(-c3ccccc3)c2n1`, “inactive”.
In the case of `O=[N+]([O-])c1cc(Cc2cc([N+](=O)[O-])c3cccnc3c2O)c(O)c2ncccc12`, the activity, negative = inhibition is -19.6% [at 11.4 µM].
Take `Cc1cc(NC(=O)C2CCCC2)n(-c2nc3ccccc3[nH]2)n1`: the AC50 was 11.2 µM (active).
Consider `CCOC(=O)C(C)(C)[C@H](O)C(C)C`, for which the activity, negative = inhibition was 2.08% [at 11.4 µM].
The same measure, in the same setting: for `O=C(N[C@@]1(C(=O)O)C[C@@H]1c1ccccc1)c1ccccc1` the value was -6.56% [at 11.4 µM].
For `CCN(CC)C(=O)COc1ccc(S(=O)(=O)N2CCOCC2)cc1`, the activity, negative = inhibition is -4.69% [at 11.4 µM].
On the same count and under the same terms, for `CN(CCO)Cc1ncccc1O` the value was -9.73% [at 11.4 µM]; for `C=CCSc1nc2ccccc2c(=O)n1Cc1ccco1`, -25.8% [at 11.4 µM].
Take `CCn1c(SCC(=O)c2ccccc2)nnc1-c1cccs1`: the AC50 is 8.91 µM (active).
As for `COc1ccccc1CN1CC[C@@]2(CCCN(C(=O)c3c(C)noc3C)C2)C1`, the AC50 was 1.58 µM (active).
`COc1ccc(CNc2ccnc(-c3ccccc3CN(C)C)n2)c(OC)c1`: the AC50 is 5.01 µM (active).
On the same count and under the same terms, for `COc1ccc(CCNC(=O)CCN2C(=O)C(C)Oc3ccc(C)cc32)cc1OC` (centres undefined) the value was 1.78 µM (active).
On the same count and under the same terms, for `CCCCCOc1ccc(NC(=O)C(=O)NCCC2=CCCCC2)cc1` the value was “inactive”.
On the same count and under the same terms, for `CNC(=O)Oc1ccc2c(c1)[C@@]1(C)CCN(C)[C@@H]1N2C` the value was “inactive”.
Turning to `CC(C)=CCC/C(C)=C/CO/N=C1/C[C@@H](O)[C@@H](O)[C@@H]2[C@@H]3C(=O)N(Cc4ccc5c(c4)OCO5)C(=O)[C@H]3CC[C@@H]12`, the AC50 is 1.58 µM (active).
With `O=C1C2C3C=CC(C2C(=O)N1CN1CCOCC1)C1C2C(=O)N(CN4CCOCC4)C(=O)C2C31` (centres undefined), the activity, negative = inhibition is -1.18% [at 11.4 µM].
For `NC(N)=NN=Cc1c(Cl)cccc1Cl`, the AC50 entry was “inactive”.
Same read-out and setting: for `CCC1C(=O)N=C(SCC(=O)Nc2ccc(C(=O)OC)cc2)NC1=O` (centres undefined) the value was “inactive”.
As to `CC1CCN(c2ccccc2NC(=S)NC(=O)c2cccs2)CC1`, the AC50 is 15.8 µM (active).
Still for that read-out and setting: for `O=C(c1ccncc1)N1CCC2(CCN(Cc3nccs3)CC2)CC1` the value was “inactive”; for `CC(C)CN(CC(C)C)S(=O)(=O)N1CCC(C(=O)NCc2ccc(F)cc2)CC1`, 15.8 µM (active); for `CCCc1nnc(NC(=O)c2cccs2)s1`, “inactive”.
The same measure, in the same setting: under `CCOC(=O)Nc1ccc(C(=O)NCC2CCCO2)cc1` (centres undefined) stands “inactive”; under `CCOc1ccc(/C(O)=C2\C(=O)C(=O)N(CCOCCO)C2c2ccccc2OC)cc1` (centres undefined), “inactive”; under `CCn1c(SCC(=O)NC2CCCCC2)nc2c(c1=O)SC(C)C2` (centres undefined), 15.8 µM (active).
Still for that read-out and setting: under `CCCS(=O)(=O)N1CCCC(C(=O)NCCN2CCC(Cc3ccccc3)CC2)C1` (centres undefined) stands “inactive”; under `CC(=O)Nc1nnc(SCc2ccc(F)cc2)s1`, “inactive”.
As to `CCCOc1ccccc1C1CC(=O)NC(C)=C1C(=O)OCC(C)C` (centres undefined), the AC50 is 28.2 µM (active).
For `COc1ccc(C(=O)Nc2ccc(Cl)cc2C(=O)NCCN2CCOCC2)cc1`, the AC50 is 14.1 µM (active).
The same measure, in the same setting: for `CCCNC(=O)OC[C@@H]1O[C@H](CCO/N=C\[C@@H](C)[C@H](OCc2ccccc2)C(C)C)C=C[C@@H]1Oc1ccc(OC)cc1` the value was 3.98 µM (active); for `Cc1cccc(-n2ncc3c(Nc4c(C)n(C)n(-c5ccccc5)c4=O)ncnc32)c1`, “inactive”.
On the same count and under the same terms, for `CN1CCN2c3ncccc3Cc3ccccc3C2C1` (centres undefined) the value was “inactive”; for `N#Cc1cccc(-c2nccc(-n3ccnc3)n2)c1`, 2.51 µM (active).
Same read-out and setting: under `O=C1C2Sc3[nH]c(=O)sc3C(c3ccccc3)C2C(=O)N1c1ccc(Cl)cc1` (centres undefined) stands 12.6 µM (active).
Consider `COc1cccc(N(C(=O)Cn2nnc(-c3ccc(C)cc3)n2)C(C(=O)NC(C)(C)C)c2c[nH]c3ccccc23)c1` (centres undefined), for which the AC50 was 2.82 µM (active).
For `CN(C)c1ncnc2c1ncn2CCn1cnc2c(N(C)C)ncnc21`, the activity, negative = inhibition is 8.51% [at 11.4 µM].
As to `CCOc1ccc(NC(=O)c2ccc(Br)o2)c([N+](=O)[O-])c1`, the activity, negative = inhibition was 0.495% [at 2.29 µM].
Regarding `Cc1ccc(S(=O)(=O)Nc2ccc(=O)n(Cc3ccc(Cl)c(Cl)c3)c2)cc1`, the AC50 is 3.16 µM (active).
On the same count and under the same terms, for `CCOC(=O)c1cnc(-c2ccccc2)nc1Oc1cccc(Cl)c1` the value was “inactive”.
Consider `Nc1ccccc1C(=O)/C=C\c1ccc2c(c1)OCO2`, for which the AC50 was 3.16 µM (active).
On to `COc1ccccc1CNc1ccnc(-c2c(C)noc2C)n1`, for which the AC50 is 5.01 µM (active).
`CCCCN(C)CCCNC(=O)CCn1nc(-c2ccccc2)ccc1=O`: the AC50 result was “inactive”.
Still for that read-out and setting: for `COc1cc(-c2nnc(SCC3(c4ccccc4)OCCO3)o2)cc(OC)c1OC` the value was 4.47 µM (active).
On the same count and under the same terms, under `COc1ccc(CNc2ccnc(-c3ccc4c(c3)OCO4)n2)c(OC)c1` stands 1 µM (active); under `COc1ccc2c(c1)c(CC(=O)N1CCOCC1)c(C)n2C(=O)c1ccc(Cl)cc1`, 5.01 µM (active); under `CNc1ccc(Br)cc(C(=O)/C=C/c2ccc3c(c2)OCO3)c1=O`, 11.2 µM (active).
In the case of `N=C(N)N1CCc2ccccc2C1`, the activity, negative = inhibition is -3.56% [at 25.6 µM].
`Oc1c(CN2CCN(c3ccccc3)CC2)cc(Br)c2cccnc12`: the activity, negative = inhibition is 0.931% [at 11.4 µM].
The same measure, in the same setting: under `c1ccc2cc(-c3cc(-c4cc(-c5ccc6ccccc6c5)on4)no3)ccc2c1` stands -8% [at 11.4 µM].
Regarding `c1ccc(Nc2nc(-c3cccnc3)nc3ccccc23)cc1`, the AC50 was 12.6 µM (active).
For `O=c1c(-c2cc(F)cc(F)c2)nc2cnc(Oc3ccccc3)nc2n1C1CC1`, the AC50 result is “inactive”.
As to `COC(=O)[C@H](CCSC)NC(=O)NCc1ccccc1F`, the AC50 is 15.8 µM (active).
On the same count and under the same terms, for `COc1cc(OC)c(C#N)c(S(=O)(=O)Cc2ccccc2)c1` the value was 25.1 µM (active).
As to `Cc1cc(=O)c2c(O)c(O)ccc2o1`, the AC50 entry was “inactive”.
Still for that read-out and setting: for `CCOc1nc(N2CCCCC2)nc(-n2cc(-c3ccccc3)nn2)n1` the value was 15.8 µM (active).
